Measured values reported in PMC5540273 (PLoS ONE, 2017).

test system: AURKB; conditions: concentration: 1 μM,replicates: in singlicate; n = 1
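Further: KINOMEscan kinase panel screen.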

| SMILES | %Inh |
| --- | --- |
| CS(=O)c1ccc(-c2coc3ccc(-c4n[nH]c(=O)o4)cc23)cc1 (stereo not shown) | 26% |
| O=C(Nc1cccc(Oc2ccc3nccn3n2)c1)Nc1cccc(C(F)(F)F)c1 | 0% |
| CCNCC(Cc1ccccc1)NC(=O)c1cc(Br)c(-c2ccnc3[nH]ccc23)s1.Cl.Cl (stereo not shown) [GSK1383280] | 93.6% |
| COC(=O)Nc1nc2cc(Oc3ccc(NC(=O)Nc4cc(C(F)(F)F)ccc4Cl)cc3)ccc2[nH]1.Cl [GW697465] | 86% |
| COc1cc2nccc(Nc3ccc(Oc4ccccc4)cc3)c2cc1OC.Cl [GI261656] | 17% |
| Cc1ccc2c(-c3ccnc(Nc4ccc(C(F)(F)F)cc4)n3)cnn2n1 [GW819776] | 32% |
| O=C(Nc1ccccc1)c1cccc(Oc2ccc3nccn3n2)c1 | 4% |
| C[C@@H](Oc1cc(-n2cnc3cc(-c4ccncc4)ccc32)sc1C(N)=O)c1ccccc1Cl [GSK479719] | 48% |
| CS(=O)(=O)Nc1ccc(-c2ccnc3[nH]ccc23)cc1 [GSK993273] | 48% |
| NC(=O)c1ccc(-c2cc3ncnc(SCC(=O)O)c3s2)cc1 | 80% |
| CN(c1ccc2c(c1)nc(NCc1ccc(F)cc1)n2C)c1ccnc(Nc2ccc(CS(C)(=O)=O)cc2)n1.Cl [GW813244] | 70% |
| Cn1ccc2ncnc(Oc3ccc(NC(=O)Nc4cccc(C(F)(F)F)c4)c(F)c3)c21 | 88% |
| CCOC(=O)N1CCC(n2cnc(-c3ccc(F)cc3)c2-c2ccnc(N)n2)CC1 [SB-219952] | 37% |
